Results as given in the supplement of paper PMC6555819.

Columns and labels:
Assay in all cases: PBM binding z-score (relative to random genomic background probes); higher = stronger binding; sequences stand for … in GC…GCGATTGACAGCGTAGAATGAAGG
[1] = test system: PPARg:RXRa DBDmut IVT, anti-RXR (DBD mutation: RXRa K156A/R161A, NR concentration 270 nM, RXRa partner concentration 90 nM)
Summary of the method: (§1)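 Binding z-scores take random background probes as their reference. They come from custom Agilent 4×180K protein-binding microarrays incubated 1 h with ligand-free nuclear receptor dimers, with antibodies against each partner (one per run) detecting binding. Scanned fluorescence was regression-normalized.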

[2] = test system: PPARg:RXRa IVT, anti-PPARg (NR concentration 270 nM, RXRa partner concentration 90 nM)
Summary of the method: as §1

[3] = test system: PPARg DBDmut:RXRa IVT, anti-PPARg (DBD mutation: PPARg1 K132A/R137A, NR concentration 270 nM, RXRa partner concentration 90 nM)
Summary of the method: as §1

[4] = test system: PPARg DBDmut IVT, anti-PPARg (DBD mutation: PPARg1 K132A/R137A, NR concentration 270 nM)
Summary of the method: as §1

[5] = test system: PPARg homodimer (NR concentration 180 nM)
Summary of the method: as §1

[6] = test system: PXR:RXRa (NR concentration 270 nM, RXRa partner concentration 90 nM)
Summary of the method: as §1

[7] = test system: PXR homodimer (NR concentration 270 nM)
Summary of the method: as §1

[8] = test system: RARa:RXR (NR concentration 270 nM, RXRa partner concentration 90 nM)
Summary of the method: as §1

[9] = test system: RARa homodimer (NR concentration 270 nM)
Summary of the method: as §1

[10] = test system: RARb:RXRa (NR concentration 270 nM, RXRa partner concentration 90 nM)
Summary of the method: as §1

Sequence | PBM binding z-score [1] | PBM binding z-score [2] | PBM binding z-score [3] | PBM binding z-score [4] | PBM binding z-score [5] | PBM binding z-score [6] | PBM binding z-score [7] | PBM binding z-score [8] | PBM binding z-score [9] | PBM binding z-score [10]
CCGACTGGGCCATCAGGTCATTGATATCAACGTT | 3.07 | 3.51 | -1.33 | -0.437 | 0.811 | 1.47 | 0.46 | 1.85 | -0.257 | 2.04
AATTACGGGTCAACGAGGTTATAGCACGCGTATA | 3.6 | 5.01 | 2.85 | 2.31 | 3.16 | 5.27 | 3.27 | 5.49 | 1.87 | 4.27
ATACCAAGGTGATCGTGAGGTGGTTGATACTAAC | 0.119 | 0.996 | 0.272 | 0.15 | 0.0507 | 0.417 | 0.167 | 0.474 | 0.144 | 0.774
TCATATAGGTAAATACTAGGTGAAAGTCCGATCT | 4.28 | 4.37 | 1.5 | 1.37 | 1.15 | 0.747 | 0.389 | 1.15 | 1.65 | 0.482
TAGCCTGGGTCATGCGGGCCAGTATAGTGTCGGC | 0.519 | 2.76 | -0.229 | 0.545 | 0.758 | 1.64 | -0.615 | 2.42 | -0.605 | 3.18
CGAACTAGGGCAAGGACAGTGAATCTCCGCACGC | 7 | 6.14 | 0.631 | -0.116 | -0.153 | -0.332 | -0.43 | -0.371 | -0.534 | 1.59
ATCTCTAGGTAAACATAGTTCAGTGAATGCAAAT | 2.31 | 2.59 | 0.983 | 1.45 | 1.28 | 1.35 | 0.955 | 0.73 | 1.3 | 1.01
GCTACCAGGCCATTTGGGTCACTCAATGACGGGC | 2.04 | 2.77 | 0.125 | -0.407 | -0.0143 | 0.976 | 0.553 | 0.919 | -0.79 | 1.59
AGTCAAAGCTCACTAGGTAACGTAAGATTCAGCT | 1.92 | 2.79 | 0.267 | -0.313 | -0.462 | -0.363 | -0.294 | -0.364 | -0.0387 | -0.0625
TCTATTAGTTGAAGGGCAGCCGACGAGTCCGTTT | 2.37 | 0.427 | 0.454 | 1.07 | 0.963 | 0.654 | 0.958 | 0.447 | 0.781 | 1.37
ACAGACAGGTGATGAACGTAACTCAGGCTATCAT | -0.0291 | 0.144 | 0.839 | 0.504 | -0.201 | -0.104 | 0.276 | -0.047 | 0.235 | -0.0365
TCTTGTAGCTCAATAGAGGTTAAGAAAGTGCGCT | 0.915 | 0.506 | 0.592 | 0.551 | -0.185 | 2.46 | -0.163 | 1.28 | -0.147 | 0.573
ACAGACACGTGAGTGAAGGTAACTCAGCTGGACG | -0.453 | -0.172 | -0.0263 | 0.112 | -0.539 | -0.408 | -0.777 | -0.0459 | -0.522 | -0.255
TCTTGTAGATCAAAGGTTGAGAAAGCCGAAGCCT | 2.32 | 2.51 | 0.407 | -0.0322 | -0.0761 | 0.618 | -0.464 | 1.05 | -0.393 | 0.592
TAGCCTAGGTCATTGGGCCGGTATAGTACGCATC | 1.71 | 3.19 | 0.219 | -0.308 | 0.812 | 1.39 | -0.428 | 1.95 | -0.0602 | 3.48
GCGACTGCGGCATCAGCAGGTTACCATAACTTAA | -0.255 | -0.657 | -1.23 | -0.596 | -0.378 | -0.379 | -0.376 | -0.0824 | -0.219 | -0.277
CCACGGAGGACAACAGGAGGTCAGAGCTGCCAGA | -0.448 | 0.453 | -0.512 | -0.952 | 1.79 | 2.21 | 0.52 | 2.53 | 1.2 | 2.99
ACTATCAGTTGAGACGAGGGCAACCGATAGGTTG | -0.519 | 0.218 | -0.42 | -0.235 | 0.148 | 1.44 | -0.0291 | 0.7 | -0.128 | 0.903
TCATATAGTTAAATGCTAGGTGAAAGTCCGATCT | 2.22 | 0.879 | 0.746 | 1.69 | 1.11 | 0.631 | 0.356 | 0.763 | 1.49 | 0.272
TCTAGCAGGCCAGAGGATCACTCAAGAGGTACGG | 0.493 | -0.268 | -0.802 | -1.11 | -1.15 | -0.557 | -0.932 | -0.354 | -1.38 | -0.18
GCTGCTAGGTCAACTGATGGTCAGCCAAAGCTCG | 4.84 | 3.92 | 0.564 | -0.45 | 1.57 | 1.39 | -0.698 | 2.93 | -0.0572 | 4.27
TTACCAATGTGAGCTGAGGTCGTTGATCCAACTC | -0.252 | -0.0612 | 0.679 | -0.281 | -0.49 | 2.46 | 0.562 | 1.53 | -0.185 | 0.439
CTGACTGGGGCAGAAAGGTTACCATACCATCCGG | 2.87 | 3.6 | 0.376 | 0.141 | 1.76 | 1.12 | 0.49 | 1.75 | 0.326 | 2.13
AGAATGAGGTTACCAAGGATCAGGGAAACGCTTG | 3.39 | 3.37 | 1.28 | 0.207 | 0.544 | 1.28 | 0.0221 | 2.01 | -0.233 | 2.04
